# GDH-TPI counter = GDH-TPI coupling enzyme inhibitors, primary screen, artefact control for M. tuberculosis FBA inhibitor project, biochemical, absorbance, full deck | GDH-TPI coupled enzyme counterscreen, NADH absorbance | inhibition, % at 4.8 µM | 1.2% of 360,000 active; in the data active means inhibition above about 30%;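 further: 0% = DMSO wells and 100% = wells lacking the enzyme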
# Mtb bLac sens = beta-lactam sensitization of Mtb H37Rv, H37Rv; inhibition, % at 25 µM; 0.27% of 330,000 active; M. tuberculosis H37Rv growth with meropenem, percent inhibition; call rule not given here;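 further: growth measured after seven days incubation then overnight dye step; 0% = bacteria only wells and 100% = bacteria with antibiotic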
# RecA intein inh = Mtb RecA intein splicing inhibitors, primary screen, biochemical, fluorescence, HTS; 0.75% of 290,000 active; Protein RecA (Mycobacterium tuberculosis (strain ATCC 25618 / H37Rv)), P9WHJ3; cell-free RecA intein splicing; AID 2221, 2009; inhibition, % (test concentration not listed); in the data active means inhibition above about 30%;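 further: 0% = vehicle wells and 100% = reference inhibitor control wells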
# FBA Mtb inh = Mtb FBA enzyme inhibitors, primary screen, biochemical, fluorescence, strain H37Rv. Fructose-bisphosphate aldolase (Mycobacterium tuberculosis (strain ATCC 25618 / H37Rv)), …. purified M. tuberculosis FBA, fluorescence read-out. inhibition, % at 1 µM. 2.3% of 360,000 active. AID 588726, 2011; in the data active means inhibition above about 27%;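 further: 0% = vehicle and 100% = reference inhibitor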
# Rv3671c inh = Rv3671c serine protease inhibitors, primary screen, biochemical, fluorescence polarization, M. tuberculosis H37Rv; 0.048% of 320,000 active; inhibition, % at 5.96 µM; P9WHR9; in the data active means inhibition above about 38%;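 further: extracellular domain of Rv3671c used as enzyme; 0% = enzyme with DMSO and 100% = no enzyme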
# Target sequence (P9WHR9 whole entry, looked up, the tested form may be a part): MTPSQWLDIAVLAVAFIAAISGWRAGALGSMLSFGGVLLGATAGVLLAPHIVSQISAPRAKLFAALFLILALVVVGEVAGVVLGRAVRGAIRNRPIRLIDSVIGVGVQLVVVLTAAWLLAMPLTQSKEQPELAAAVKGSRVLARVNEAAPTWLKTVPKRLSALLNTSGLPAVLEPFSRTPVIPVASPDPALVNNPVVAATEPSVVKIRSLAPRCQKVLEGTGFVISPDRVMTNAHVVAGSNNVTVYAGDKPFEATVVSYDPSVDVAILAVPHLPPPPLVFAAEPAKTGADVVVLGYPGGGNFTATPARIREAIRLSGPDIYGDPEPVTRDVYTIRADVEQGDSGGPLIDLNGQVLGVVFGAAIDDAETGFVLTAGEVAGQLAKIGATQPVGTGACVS
# Mtb UGM inh = M. tuberculosis UGM enzyme inhibitors, primary screen, biochemical, fluorescence polarization, single point; UDP-galactopyranose mutase (Mycobacterium tuberculosis (strain ATCC 25618 / H37Rv)), …; purified UGM, fluorescence polarization probe displacement; inhibition, % at 10 µM; 0.06% of 320,000 active; AID 504406, 2011; in the data active means inhibition above about 10%, passing the limit was not always enough
# Active calls of the source: *; i = inactive; ? = inconclusive; / = not tested or not shown; + = active, no number. In the library only some 4% were active in any assay of this set; here they are far more common.
SMILES,GDH-TPI counter,Mtb bLac sens,RecA intein inh,FBA Mtb inh,Rv3671c inh,Mtb UGM inh
Cc1snc(S(=O)(=O)/C(C#N)=N/Nc2cccc(C(F)(F)F)c2)c1C#N,20.0,-4.6,-32.3,-7.7,-1.6,1.0
O=C(Nc1cccc2cccnc12)c1csc(COCCO)n1,9.7,/,/,8.3,/,/
Cc1cccc(-c2cnc(C(O)c3ccc(-c4ccccc4)cc3)[nH]2)c1 (stereo not drawn),1.8,/,/,-0.2,/,/
N=c1c(C(=O)NCC2CCCO2)cc2c(=O)n3ccccc3nc2n1C1CCCCC1 (stereo not drawn),0.7,6.1,i,+,-2.1,1.1
Cc1ncc(CO)c(CO)c1O,9.8,-4.3,-2.6,3.8,-2.9,0.4
c1ccc2c(c1)nc(Nc1ccc(N3CCCCC3)cc1)c1nncn12,43.9*,1.9,-5.7,2.0,-3.5,-0.4
Cn1ccnc1CN1CCCCC1C(=O)Nc1ccc(Oc2cccnc2)cc1 (stereo not drawn),2.4,?,0.2,1.3,-8.6,-0.7
O=C(NCCO)c1ccc(-c2cnc3cccnn23)cc1,10.6,/,/,+,/,/
Cc1nc2c(C(=O)N3CCCC3)cnn2c(C)c1Cc1c(F)cccc1Cl,2.1,1.8,-1.0,6.1,6.1,-0.1
NS(=O)(=O)c1cc(C(=O)N=Nc2c(O)[nH]c3ccccc23)ccc1Cl,33.8*,2.1,4.6,1.9,0.5,0.3
CN1CCn2cnc(C(=O)N[C@@H](Cc3ccccc3)C(=O)OC(C)(C)C)c2C1=O,9.9,/,/,-2.9,/,/
COC(=O)[C@H](CC(C)C)NC(=O)CC[C@H]1O[C@@H](n2cc(C)c(=O)[nH]c2=O)C[C@@H]1O,/,/,/,-1.4,/,/
O=C(Nc1ccccc1Cl)C(Cl)C(=O)c1ccccc1 (stereo not drawn),1.3,/,/,-2.9,/,/
COc1ccc2[nH]c3c(=O)n(/N=C/[C@H]4C(C)C=C(C)CC4C)c(=O)[nH]c3c2c1 (stereo partly drawn),10.6,-4.4,0.1,155.8*,-21.6,-2.0
O=C(/C=C/c1cccc(O)c1)c1ccc(N2CCOCC2)cc1,43.0*,47.9,3.6,-2.4,7.9,-0.1
CCN(Cc1ccccc1)c1cc2c(c3c1ccn3C)C1CCC2C1 (stereo not drawn),/,/,/,1.8,/,/
CN(C)S(=O)(=O)c1cccc(NC(=S)N/N=C/c2ccc(O)c(O)c2O)c1,32.1*,/,7.7,-4.6,/,/
COc1cc2cc(C(=O)N/N=C/c3ccc(F)cc3)[nH]c2cc1OC,46.2*,-8.1,-2.7,-0.5,7.3,0.8
Cc1c(NS(=O)(=O)c2cccs2)cccc1-c1nc2cccnc2s1,17.7,-1.4,-2.9,1.1,-8.8,0.9
CC1(C(=O)NS(=O)(=O)c2cccc(F)c2)CCN1C(=O)CCc1ccccc1 (stereo not drawn),2.2,/,/,-0.5,/,/
c1coc(-c2nc3nc4ccccc4nc3n2CC2CCCO2)c1 (stereo not drawn),22.5,2.6,-56.8,+,-7.0,-2.9
CCCC(=O)N1CCCC1(C)C(=O)NCCc1ccccn1 (stereo not drawn),8.9,/,/,-1.1,/,/
C/C(=N\NC(=O)c1nnn(-c2nonc2N)c1-c1ccccc1)c1ccco1,8.3,-4.1,-2.8,0.0,/,-0.8
CC(C)(C)OC(=O)N1CCC(c2c(C(=O)NCC3CCN(C4CCCC4)C3)cnn2-c2ccccc2Cl)CC1 (stereo not drawn),5.9,-5.9,1.4,1.4,7.4,-1.7
COCCN1CCn2c(nc3cc(NC(=O)NC4CCCCC4)ccc32)C1,3.7,3.5,/,94.0*,5.7,-1.7
CCOCCCn1c(=NC(=O)c2cccs2)c(C#N)cc2c(=O)n3cccc(C)c3nc21,13.0,-9.9,-25.6,+,-0.6,0.3
Cn1c(=O)c2c(nc(N/N=C/c3ccco3)n2C)n(C)c1=O,56.1*,3.8,-1.8,1.3,-5.0,-0.5
CC(C)CNC(=O)C1(C)CCCN1C(=O)c1ccc2c(c1)CCO2 (stereo not drawn),6.5,/,/,-2.4,/,/
